# Out of some 68,000 compounds screened, about 2,700 (4%) showed an effect of 50% or more. The full list was thinned out, with strong results kept by preference.
# Test system: Plasmodium berghei
# Test: Screen against P. berghei liver stage (PbLuc), transformed with Luciferase, at 2uM
# Format: functional, HepG2
# Conditions: tested at 2 uM
row,Compound,INHIBITION
1,CCc1ccccc1C(=O)N1CCCC1CC(=O)c1cnn(C)c1 (centres undefined),-7.41%
2,CN(Cc1cccc(OCCO)c1)Cc1cccc2ncccc12,37.5%
3,Cc1cc(N2CCN(Cc3ccccc3)CC(O)C2)cc(C)n1 (centres undefined),74.94%
4,COCCC1(CNC(=O)NCC2CCC2)CCC1,29.43%
5,CC(=O)N[C@@H]1CN(C2CCN(c3cccc(Cl)c3)CC2)C[C@H]1C(C)C,21.97%
6,Cc1nn(C)c(N(C)C)c1CNCc1ccc(Cn2cccn2)cc1,44.37%
7,CCn1nccc1CNC(=O)CCC1CCCC1,59.21%
8,CC(=O)N1CCC(c2ccnc(Nc3cnccn3)n2)C1 (centres undefined),28.45%
9,COc1ccc2nnc(CCC(=O)Nc3nc4c(s3)CCCC4)n2n1,21.57%
10,CCn1c(CN2CCCC2)nnc1C1CCN(Cc2cccnc2)CC1,-35.07%
11,CCOc1ncnc2c1CCN(S(=O)(=O)c1ccccc1)CC2,55.07%
12,O=C(NCc1ccc(OCC2CC2)nc1)C1COc2ccccc2O1 (centres undefined),2.21%
13,Cc1nn(-c2ccccc2)c(C)c1CN1CCNCC1,1.79%
14,COC(=O)c1cnc2c(c(C)nn2C)c1OC,-8.44%
15,CNC(=O)c1ccc(NC(=O)NC(C)c2cc(C)oc2C)cc1 (centres undefined),50.59%
16,CCOCCC(=O)Nc1cccc(Cl)c1COC,1.06%
17,CCn1c(CN2CCCC(O)(c3ccc(F)cc3)CC2)cnc1SC (centres undefined),49.87%
18,CC(CN(C)C)Nc1nc(O)cc(Cc2ccccc2F)n1 (centres undefined),21%
19,CCC[C@H]1CN(CCCO)C[C@@H]1NC(=O)Cn1cc(C)cn1,3.97%
20,CCn1cnnc1CNC(=O)N1CCC(CN2CCCCCC2)CC1,27.47%
21,COc1ccc(OCCN(C)S(=O)(=O)c2cnn(C)c2)cc1,83.12%
22,COc1ccc(Cl)cc1NCCC(=O)NCCNc1cnccn1,-22.83%
23,NC(=O)C1CCN(C(=O)c2cccn2Cc2cccs2)CC1,3.97%
24,O=C(CCOc1cccc(F)c1)N1CCCC1Cn1cccn1 (centres undefined),8.37%
25,CC(=O)N(C)c1nc(Cn2nnnc2C2CCCC2)cs1,-26.07%

row,Compound,INHIBITION
1,Cc1c(C(=O)N2CCC(C(O)c3ccc(Cl)cc3)CC2)cnn1C (centres undefined),10.22%
2,Cc1ccsc1C(=O)N1CCc2ncc(CN(C)C)n2CC1,23.59%
3,O=C(NC1CCN(c2ccccc2Br)C1)c1c[nH]nn1 (centres undefined),53.81%
4,CNC(=O)c1noc(CN2CC[C@](C)(O)[C@H](C)C2)n1,-44.85%
5,COc1c(C2CCCN2Cc2noc(C(C)C)n2)c(C)nn1C (centres undefined),59.93%
6,O=C(NC1CC1)[C@H]1CN(Cc2ccc3c(c2)OCO3)C[C@H]2OCC[C@@H]12,-0.18%
7,Cc1nc(N2CCN(C(=O)C3CC3)CC2)c2c(n1)c(C)nn2C,51.57%
8,COCC1CN(c2ccc3c(Cl)ccnc3c2F)CCO1 (centres undefined),-90.94%
9,COCCNC(=O)CN(C)C(C)c1nc(C)no1 (centres undefined),-4.01%
10,Cc1noc(-c2ccc(Oc3cccc(CN4CCCC4)c3F)nc2)n1,-9.95%
11,CCS(=O)(=O)N1CCC(c2nnc(CN3CCOCC3)n2C)CC1,37.3%
12,Cn1cc(N2C(=O)CC[C@@H]3[C@H]2CCN3CC2CCOCC2)cn1,50.17%
13,c1cnc(N2C[C@H]3CN(CC4CCOC4)C[C@H]3C2)nc1 (some centres undefined),55.44%
14,Cc1cccc(Cc2cc(C)nc(C3CCCNC3)c2)c1 (centres undefined),-27.54%
15,c1ccc(Cn2cc3c(n2)C(CNCC2CCOCC2)OCC3)nc1 (centres undefined),26.66%
16,COc1ccc(-c2c(C)nn3c(=N)c(C#N)n[nH]c23)cc1OC,1.04%
17,N#Cc1ccc(N2CCC3(CCC(=O)N3CCN3CCCC3)CC2)nc1,52.96%
18,COCC(=O)NCc1cccc(OCCN(C)C2CCOCC2)c1,6.07%
19,Cc1csc(NC(=O)c2cnc(C3CCCN3)cn2)n1 (centres undefined),14.47%
20,CS(=O)(=O)CCc1ncnn1-c1ccc(F)c(Cl)c1,19.38%
21,COc1cccc(CN2CCC3(CCN(c4ncc(C)cn4)CC3)C2)c1,13.26%
22,Cc1n[nH]c(C)c1CCC(=O)NCC1CCOc2ccccc2C1 (centres undefined),49.02%
23,Fc1ccc2nc([C@H]3CCNC3)[nH]c2c1,-11.34%
24,CN1CCN(c2ccccc2NC(=O)NCCc2ccccc2)CC1,-10%

# Source: ChEMBL document CHEMBL4513216, “Probing the Open Global Health Chemical Diversity Library for Multistage-Active Starting Points for Next-Generation Antimalarials” (ACS Infect Dis, 2020)
